TDP-43 yeast inh – inhibitors of TDP-43 toxicity in yeast | TDP-43 expressing yeast growth rescue, BacTiter-Glo, 24 h | Potency, µM (highest dose often 46.1 µM), hits mostly activators | 410,000 tested, 1.8% active; note: nearly all actives have a fitted effect of over 50% in size
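Yeast cells expressing TDP-43 under galactose induction are exposed to compounds for 24 hr at 30 deg C. BacTiter-Glo luminescence measures growth, so protective compounds score as activators.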
Mito fusion act – blocks mitochondrial division or promotes mitochondrial fusion. S. cerevisiae fusion-defective mutant growth rescue, CellTiterGlo 48 h. AID 485298. 320,000 tested, 0.23% active. Potency, µM (top dose mostly 46.1 µM), actives largely listed as activators; note: nearly all actives have a fitted effect of over 45% in size
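S. cerevisiae fusion-defective temperature-sensitive mutants (e.g. fzo1-1, mgm1-5) grown 48 h at 37C in YPEG (ethanol/glycerol non-fermentable) medium with 23 nl compound per well; growth rescue read as CellTiterGlo luminescence.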
Abeta yeast res – restores growth of yeast expressing A-beta42 peptide; yeast expressing A-beta42, growth rescue, OD600, 48 h; response scale: 0% DMSO, 100% iron-clioquinol control; 410,000 tested, 0.063% active; Potency, µM (series often up to 46.1 µM), usual class: activators; AID 1347071; note: nearly all actives have a fitted effect of over 55% in size
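Growth rescue measured by 600 nm absorbance after 48 h yeast culture at 30 C with compound. Values normalized between DMSO and an equimolar ferric chloride plus clioquinol control.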
aSyn yeast inh – rescues yeast growth from alpha-synuclein toxicity | Potency, µM (titrated, usually from 46.1 µM), most hits filed as activators | 370,000 tested, 0.14% active | Yeast expressing alpha-synuclein, growth rescue, BacTiter-Glo, 24 h; note: nearly all actives have a fitted effect of over 65% in size
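Screening used galactose-induced yeast with toxic alpha-synuclein levels, exposed to compound for 24 hr at 30 deg C. Cell growth, read with BacTiter-Glo luminescence, gave the measured signal.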
FUS suppressor – rescues growth of FUS-expressing yeast; S. cerevisiae FUS-expressing, growth rescue, OD600, 24 h; Potency, µM (top dose mostly 76.6 µM), actives largely listed as activators; 390,000 tested, 0.24% active; AID 1347120; note: nearly all actives have a fitted effect of over 55% in size
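Absorbance at 600 nm, taken 24hr after compound addition, measured rescue of FUS-yeast growth at 30C. Induction used 2% galactose with seeding at OD 0.005. Controls: CP55940 from 92uM final, DMSO only.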
Large screens that a line does not name were inactive. In the library only some 2.2% were active in any assay of this set; here they are far more common. Calls come from the whole dose curve; as a rule, active = well fitted curve in the direction sought with a large enough effect; inconclusive = small, poorly fitted or top-dose-only effect, or another doubt; inactive = no such curve, though single readings can be large; an effect the other way counts as inactive or inconclusive.

Cc1nc2ccccc2c(=O)n1NC(=O)c1ccc(C(C)(C)C)cc1	Mito fusion act inconclusive
O=C(NC1CCCCC1)c1ccc(-c2cn[nH]c2)c2ccoc12	TDP-43 yeast inh 22µM (no result: Mito fusion act)
CC(C)C[C@@H](CN1CCC[C@@H]1CN1C(=S)NC[C@@H]1Cc1ccc(O)cc1)N1C[C@H](Cc2ccccc2)N(CCc2ccccc2)C1=S	FUS suppressor inconclusive (no result: Mito fusion act)
C[C@H](CO)N1C[C@H](C)[C@@H](CN(C)C(=O)Nc2ccc(C(F)(F)F)cc2)Oc2c(NC(=O)NC3CCCCC3)cccc2C1=O	FUS suppressor 28.2µM (no result: Mito fusion act)
Cc1ccc2nc(CS)[nH]c2c1	none (no result: TDP-43 yeast inh, Mito fusion act, Abeta yeast res, FUS suppressor)
C/C(=N\NC(=S)NCc1ccccc1)c1ccc(C(C)(C)C)cc1	Mito fusion act inconclusive, Abeta yeast res inconclusive (no result: FUS suppressor)
COc1ccc(NC(=O)c2cc(S(=O)(=O)NCC3COc4ccccc4O3)ccc2F)cc1 (stereo not drawn)	TDP-43 yeast inh 35.5µM, FUS suppressor inconclusive
COc1ccc(-c2cc(C(=O)N3CCN(c4ccccc4)CC3)no2)cc1	TDP-43 yeast inh 11.2µM
Cc1nc(Nc2ccc(C(=O)O)cc2)sc1-c1ccccc1	none
Cc1ccc(Cc2nc3ccccc3nc2SCC(=O)NCc2ccccc2Cl)cc1	none (no result: Mito fusion act, aSyn yeast inh)
COCCCC1CCN(C(=O)c2cc(COc3cc(C)ccc3C)on2)CC1	TDP-43 yeast inh 28.2µM, FUS suppressor inconclusive
COc1ccc2c(c1OC)C(=O)N1N=C(c3ccc(Br)cc3)CC21 (stereo not drawn)	TDP-43 yeast inh 20µM, Mito fusion act 16µM
O=C1CCCCCN1Sc1ccccc1	TDP-43 yeast inh 15.8µM, Abeta yeast res inconclusive
COc1ccc(OC)c(NC(=O)C2CCCCC2C(=O)O)c1 (stereo not drawn)	none
COc1cc(SC)ccc1C(=O)NC1CCCCC1	TDP-43 yeast inh inconclusive, Mito fusion act 32µM
CCOC(=O)c1cnn(-c2ccc(OC)cc2)c1C1CCN(C(=O)OC(C)(C)C)CC1	TDP-43 yeast inh inconclusive, FUS suppressor inconclusive (no result: Mito fusion act, aSyn yeast inh)
O=C1N=C(N2CCCCC2)S/C1=C\c1ccc(Cl)cc1	none
Oc1ccccc1-c1cc(-c2ccc(F)cc2)n[nH]1	TDP-43 yeast inh 3.5µM
OC(c1ccc(F)c(F)c1)c1nc(-c2ccoc2)cs1 (stereo not drawn)	none (no result: Mito fusion act)
O=C(c1ccoc1)N1CCN(c2cc(-c3ccco3)nc3cc(-c4ccccc4)nn23)CC1	TDP-43 yeast inh 20µM, FUS suppressor inconclusive (no result: Mito fusion act)
O=C(NCc1ccc2c(c1)OCO2)c1cc([N+](=O)[O-])ccc1N1CCCCC1	TDP-43 yeast inh 20µM (no result: FUS suppressor)
CCOC(=O)c1c(NC(=O)CSc2cn(CCNC(=O)c3ccccc3OC)c3ccccc23)sc2c1CCC2	none (no result: Mito fusion act, aSyn yeast inh)
N/C(Cc1ccc([N+](=O)[O-])cc1)=N\OC(=O)c1cccc(Br)c1	none
COc1ccc(OC)c(-c2cc(C(=O)N3CCN(c4ccccc4)CC3)no2)c1	TDP-43 yeast inh 22.4µM, FUS suppressor inconclusive
COc1ccc(OC)c(-n2cnc3cc(C(=O)NC4CCCCCC4)ccc32)c1	FUS suppressor inconclusive (no result: Mito fusion act, aSyn yeast inh)
Cc1ccc(-c2csc(NC(=O)CN3CCOCC3)n2)cc1C	none
Cc1cccc(/C(N)=N/OC(=O)c2ccco2)c1	TDP-43 yeast inh 22.4µM
COc1cc(C(=O)NC2CCCCN(Cc3ccc(Cl)cc3)C2=O)cc(OC)c1OC (stereo not drawn)	none (no result: TDP-43 yeast inh, Mito fusion act, Abeta yeast res, aSyn yeast inh)
O=C(C[n+]1ccccc1Br)c1ccc(Cl)cc1	none (no result: TDP-43 yeast inh, Mito fusion act, Abeta yeast res, FUS suppressor)
CCCCCCCCN1C(=O)[C@H](CC(=O)N2CCOCC2)C[C@@]2(C(=O)OC)CC(C)(C)CC=C12	TDP-43 yeast inh inconclusive, aSyn yeast inh inconclusive, FUS suppressor 13µM (no result: Mito fusion act)
Cc1ccc(/C=C2\SC(N3CCCCC3)=NC2=O)cc1	TDP-43 yeast inh 10µM
COc1ccc(-c2csc(Nc3ncccc3C)n2)cc1	none
Cc1ccc(C(=O)Nc2nc(-c3ccccn3)cs2)cc1S(=O)(=O)N1CCOCC1	TDP-43 yeast inh inconclusive, aSyn yeast inh 13µM
Clc1ccc(-c2nc3cnccn3c2NC2CCCC2)cc1	TDP-43 yeast inh 13µM
Cc1cccc(C(=O)OCc2cc(=O)n3ccsc3n2)c1	TDP-43 yeast inh 18µM (no result: Mito fusion act, aSyn yeast inh)
CCCN(Cc1ccccc1)C(=S)Nc1ccc(F)cc1	TDP-43 yeast inh 17.8µM
CCOC(=O)[C@]12CCCCC/C=C\1N(CCc1ccc(Cl)cc1)C(=O)[C@H]2CC(=O)NCC12CC3CC(CC(C3)C1)C2	none (no result: TDP-43 yeast inh, Mito fusion act, Abeta yeast res, aSyn yeast inh)
O=C(Nc1nc2ccc(Cl)cc2s1)C1CC1	none (no result: Mito fusion act)
CCOC(=O)CN1C(=O)N(c2ccc(C)c(C)c2)S(=O)(=O)c2ccccc21	none (no result: Mito fusion act, aSyn yeast inh)
Cc1cc(-c2ccc(S(=O)(=O)Nc3ccc(Cl)cc3C)cc2)on1	TDP-43 yeast inh 16µM (no result: Mito fusion act, aSyn yeast inh)
COc1ccc(OC)c(NC(=O)c2ccc(OC3CSC3)cc2)c1	TDP-43 yeast inh 13µM, Abeta yeast res inconclusive
Oc1cccc(NC(=S)Nc2ccc(SC(F)F)cc2)c1	none
COc1ccc(C=C2CS(=O)(=O)CC(=Cc3ccc(OC)cc3)C2=O)cc1	TDP-43 yeast inh inconclusive, aSyn yeast inh 12.6µM (no result: Mito fusion act)
O=C(NCc1ccc2c(c1)OCO2)c1cccc([N+](=O)[O-])c1	none
CCC1=NN(C(=O)c2ccc(Cl)cc2)C(O)(c2ccccc2)C1 (stereo not drawn)	none
C/C(=N\Nc1cc(-c2ccccc2)nc(-c2ccccc2)n1)c1ccc(O)c(C)c1	TDP-43 yeast inh 16µM
CCc1ccc(NC(=O)c2ccc3ncsc3c2)cc1	none (no result: TDP-43 yeast inh, Abeta yeast res, aSyn yeast inh, FUS suppressor)
CCCCn1nnnc1C(c1ccccc1)N1CCN(c2ncccn2)CC1 (stereo not drawn)	none (no result: Mito fusion act)
COc1ccc(-c2nc(CN3CCC(C(=O)NCc4ccc(F)cc4)CC3)c(C)o2)cc1OC	none (no result: Mito fusion act, aSyn yeast inh)
CSc1ccc(CNC(=O)C2CCN(c3nnc(-n4cccc4CNc4ccc(C)cc4)s3)CC2)cc1	FUS suppressor 35.5µM (no result: Mito fusion act, aSyn yeast inh)
Cc1nc2nc(CNC(=O)c3cccc(F)c3)nn2c(C)c1CCC(=O)Nc1ccc(F)cc1	none (no result: Mito fusion act, aSyn yeast inh)
Cc1ccc(Cl)cc1N1CCN(C(=O)c2cc(S(=O)(=O)N3CCC(C)CC3)cn2C)CC1	none (no result: Mito fusion act, aSyn yeast inh)
CNc1oc(/C=C/c2cc(OC)c(OC)c(OC)c2)nc1C#N	TDP-43 yeast inh inconclusive (no result: Mito fusion act)
COc1ccc(O)c(-c2cc(-c3ccccc3Cl)[nH]n2)c1	TDP-43 yeast inh 18µM
COc1ccccc1NC(=O)c1cc2ccc3cccnc3c2[nH]1	TDP-43 yeast inh 14.1µM, FUS suppressor inconclusive (no result: Mito fusion act, aSyn yeast inh)
COc1cccc(N2CCN(C(=O)Cn3ncc4c3-c3ccccc3OC4)CC2)c1	FUS suppressor inconclusive (no result: Mito fusion act, aSyn yeast inh)
COc1cc2c(C#N)c(N3CCc4ccccc4C3)nc(N)c2c(N)n1	TDP-43 yeast inh 13µM, FUS suppressor inconclusive
COc1ccc(C2CC(=O)c3cnc(NC(=O)c4cccc(OC)c4)nc3C2)cc1 (stereo not drawn)	TDP-43 yeast inh inconclusive
OC(c1ccccc1)c1nc(-c2cccs2)cs1 (stereo not drawn)	TDP-43 yeast inh inconclusive (no result: Mito fusion act)
